TDP-43 yeast inh: qHTS of TDP-43 Inhibitors; 410,000 compounds, 1.8% hits; AID 652104, 2013; Potency, µM (top dose mostly 46.1 µM), without a hit: at the highest dose growth rescue (activation), hits mostly activators; TDP-43 expressing yeast growth rescue, BacTiter-Glo, 24 h; also: potency is read from the fitted curve at half-maximal effect; % of control where 0% means no effect; nearly all actives have a fitted effect of over 50% in size
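Cell-based yeast growth screen: TDP-43 expression induced in galactose, inoculum OD600=0.02 after raffinose pregrowth to mid-log. Read-out BacTiter-Glo luminescence at 24 hr, 30 deg C; inhibition of toxicity seen as signal increase.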
CCT modulator: High-Throughput Screening for Modulators of Cytosolic Chaperonin Activity; purified chaperonin ATPase assay, HTRF ADP detection, 30 min; activity change, % (test concentration not listed), hits read low; 360,000 compounds, 0.3% hits; AID 651819, 2012; in the data active = activity change below about -30%; also: % is scaled to controls: 0 for no effect and ±100 for the full control effect
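ATPase activity: ADP formed was measured by HTRF Transcreener (665/615 nm ratio) after 30 min at 37 deg C with 10 uM ATP. Compounds screened at one 76 uM concentration against 40 or 20 nM TRiC in Tris pH 7.4/KCl/MgCl2/DTT buffer.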
Akt phos inh: HTS Assay for Inhibitors of Akt Phophorylation: Primary Screen | Neuro2A IGF-stimulated pAkt S473 HTRF, 20 min; hits give low values | activity change, % for hits at 50 µM | 360,000 compounds, 0.32% hits | AID 651550, 2012; in the data active = activity change below about -80%; inconclusive = mostly about -51% to -80%; also: % is scaled to controls: 0 for no effect and ±100 for the full control effect
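Neuro2A cells in DMEM with 0.5% FBS, overnight at 37 deg C, given compound at single 50 µM final, then IGF (6 nM final) for 20 min at 37 deg C. Lysed; phospho-Akt Ser473 by HTRF after 24 h, 665/615 ratio.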
Anesthetic bind: qHTS Assay for Identification of Novel General Anesthetics | Potency, µM (highest dose often 77.5 µM), for the others: top-dose activity change, negative = displacement, usual class: inhibitors | apoferritin/1-aminoanthracene competitive binding, fluorescence | AID 485281, 2010 | Ferritin light chain (Equus caballus), P02791 | 350,000 compounds, 0.074% hits; also: potency is read from the fitted curve at half-maximal effect; % is scaled to controls: 0 for no effect and ±100 for the full control effect; nearly all actives have a fitted effect of over 20% in size
Target sequence (P02791 2-175 limits assumed): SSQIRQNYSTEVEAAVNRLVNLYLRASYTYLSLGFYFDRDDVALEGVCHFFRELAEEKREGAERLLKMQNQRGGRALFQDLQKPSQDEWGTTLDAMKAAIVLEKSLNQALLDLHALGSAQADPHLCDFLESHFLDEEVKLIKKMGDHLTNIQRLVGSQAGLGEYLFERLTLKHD
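In PBS, apoferritin at 10 uM is loaded with 1-AMA from a 50% saturated solution. After 10 min of compound exposure at ambient temperature, reduced 535 nm fluorescence indicates probe displacement.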
aSyn rescue: qHTS of alpha-syn Inhibitors | Potency, µM (doses to about 46.1 µM), without a hit: at the top dose growth rescue (activation), hits mostly activators | 370,000 compounds, 0.14% hits | AID 652106, 2013 | Yeast expressing alpha-synuclein, growth rescue, BacTiter-Glo, 24 h; also: potency is read from the fitted curve at half-maximal effect; % of control where 0% means no effect; nearly all actives have a fitted effect of over 65% in size
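Rescue of yeast growth: cells expressing toxic alpha-synuclein, induced in galactose at OD600 0.02, incubated with compound 24 h at 30 C. ATP luminescence quantified growth; inhibitors of toxicity appear as activators.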
Mito fusion act: qHTS Assay for Small Molecule Inhibitors of Mitochondrial Division or Activators of Mitochondrial Fusion; Potency, µM (highest dose often 46.1 µM), inactives show at the top dose growth rescue (activation), usual class: activators; S. cerevisiae fusion-defective mutant growth rescue, CellTiterGlo 48 h; AID 485298, 2010; 320,000 compounds, 0.23% hits; also: potency is read from the fitted curve at half-maximal effect; % of control where 0% means no effect; nearly all actives have a fitted effect of over 45% in size
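S. cerevisiae fusion-defective temperature-sensitive mutants (e.g. fzo1-1, mgm1-5) grown 48 h at 37C in YPEG (ethanol/glycerol non-fermentable) medium with 23 nl compound per well; growth rescue read as CellTiterGlo luminescence.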
* marks the source's active call; other numbers are inactive results; i = inactive; ? = inconclusive; . = no result shown. Shown are actives, neighbours in structure and some others; about 2.5% of the full set was active somewhere. Unless noted, calls follow the shape of the dose curve; as a rule, active = well fitted curve in the direction sought with a large enough effect; inconclusive = small, poorly fitted or top-dose-only effect, or another doubt; inactive = no such curve, though single readings can be large; an effect the other way counts as inactive or inconclusive.

SMILES	TDP-43 yeast inh	CCT modulator	Akt phos inh	Anesthetic bind	aSyn rescue	Mito fusion act
Cc1nc(SCC(=O)Nc2ccc(F)cc2)c2oc3ccccc3c2n1	9%	0	-90%*	-9%	0%	-2%
CCOc1ccc(-n2c(/C=C/c3cccc(F)c3)nc3cc(OC)c(OC)cc3c2=O)cc1	?	.	.	176%	.	.
Cn1nc(C(=O)OCc2ccc(F)cc2)c2ccccc2c1=O	?	-37*	i	-4%	1%	1%
Cc1nn(C)c2c1c(-c1ccccc1)cc(=O)n2CC(=O)NC(C)c1ccccc1 (centres undefined)	21%	.	.	-1%	.	.
Cc1cccc(CSc2ncc(Cl)c(C(=O)Nc3nnc(C)s3)n2)c1	24%	.	.	14µM*	.	.
Cc1cc(OC(C)C(=O)N(Cc2ccco2)Cc2ccco2)cc(C)c1Cl (centres undefined)	-2%	.	.	-3%	.	.
O=C1C=C(c2ccccc2)C[C@@H](c2ccc3c(c2)OCO3)C1	20µM*	-1	i	.	1%	30%
Nc1c(C(=O)Nc2ccc(Cl)cc2F)sc2nc(-c3cccs3)ccc12	25%	.	.	105%	.	.
O=c1ccc2ccc(O)c(O)c2o1	.	.	.	.	-11%	23µM*
Cc1ccc(C2=NN(CC(=O)NCCc3ccccc3)C(=O)CC2)cc1	2%	.	.	2.5µM*	.	.
CC1(C)CC(=O)C(N=Nc2ccc(Br)cc2)=C(O)C1	10%	-1	i	-4%	0%	-7%
COc1ccc([C@H]2CC(=O)C=C(c3cccc(Br)c3)C2)cc1	22µM*	-4	i	.	?	?
COc1cccc(C2=CC(=O)C[C@H](c3ccc4c(c3)OCO4)C2)c1OC	13µM*	0	i	.	-2%	12%
Cc1ccc(-n2ncc(C(=O)NCc3cccs3)c2C2CCN(C(=O)OC(C)(C)C)CC2)c(C)c1	?	.	.	-6%	.	.
Cc1nc(NCc2ccccc2)c2nc(-c3ccccc3)n(CCN(C)C)c2n1	.	.	.	-7%	.	.
O=C(O)c1ccccc1NC(=O)C(Cc1ccccc1)N1C(=O)c2ccccc2C1=O (centres undefined)	10%	-32*	i	-5%	-12%	7%
CCOC(=O)c1sc2ccccc2c1S(=O)(=O)NCc1ccccc1OC	23%	.	.	4%	.	.
Cc1ccccc1NC(=O)c1sc2nc(-c3ccncc3)ccc2c1N	0%	.	.	2%	.	.
O=C(COC(=O)c1cccc(Oc2ccccc2)c1)NCc1ccco1	16µM*	-1	i	?	16%	3%
O=C(O)C(Cc1cn[nH]n1)=NO	3%	-51*	i	1%	-7%	7%
CCOc1ccc(C(=O)OCc2nnc(-c3cccs3)o2)cc1OC	?	-72*	i	-20%	2%	3%
CCCC/C=C/[C@@H](c1ccccc1)C1COC(=O)CC1O (some centres undefined)	.	.	.	-9%	.	.
Cc1ccc(F)cc1C(=O)N1CCCCC1c1cc(C(=O)Nc2ccccc2)no1 (centres undefined)	0%	0	i	.	12%	.
CN1C(=O)C2(OCC(C)([N+](=O)[O-])CO2)c2ccccc21 (centres undefined)	5%	0	i	-7%	-2%	0%
CCN(CC)CCOC(=O)c1ccc(N/C=C(/C#N)c2nc(-c3cc4ccccc4oc3=O)cs2)cc1	-17%	-1	i	0%	10%	8.9µM*
Cc1cccc(Nc2nc(Nc3cccc(C)c3)nc(N3CCOCC3)n2)c1	16µM*	.	.	5%	.	.
CC1CCN(S(=O)(=O)c2ccc3c(ccn3CCC(=O)NCc3ccccc3F)c2)CC1	25%	.	.	-7%	.	.
N#Cc1ccc(-c2ccc(OCC(=O)NCCCN3CCCC3=O)cc2)cc1	13µM*	-3	i	-15%	-12%	10%
O=C(CNC(=O)c1ccccc1)OCCOc1cccc(Cl)c1	24%	2	i	.	13%	3%
COc1ccccc1N1CCN(S(=O)(=O)CCNC(=O)COc2ccc(C(C)C)cc2)CC1	16µM*	.	.	-21%	.	.

Bioassay records from PubChem BioAssay.
